Results as given in PubChem BioAssay (NCI).
This is part of a sample that, as a whole, favours compounds with a hit. Of some 83,000 tested, about 20% had one in any assay.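 Each cell line was grown in a 96-well plate and treated with one concentration of compound for 48 hours. Values below 10 were considered active.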 Values without a mark were called inactive. The source made the active and inactive calls.

Assays:
Assay in all cases: NCI-60 one-dose screen, 48 h (100 = growth as untreated, 0 = no growth, -100 = all killed)
[1] = tested on: DU-145 prostate; settings: 10 µM unless noted
[2] = tested on: K-562 leukemia; settings: 10 µM unless noted
[3] = tested on: MALME-3M melanoma; settings: 10 µM unless noted
[4] = tested on: RXF 393 renal; settings: 10 µM unless noted
[5] = tested on: SF-268 CNS; settings: 10 µM unless noted
[6] = tested on: SF-295 CNS; settings: 10 µM unless noted
[7] = tested on: SF-539 CNS; settings: 10 µM unless noted
[8] = tested on: HCT-15 colon; settings: 10 µM unless noted
[9] = tested on: HT29 colon; settings: 10 µM unless noted
[10] = tested on: SNB-75 CNS; settings: 10 µM unless noted
[11] = tested on: SNB-19 CNS; settings: 10 µM unless noted
[12] = tested on: U251 CNS; settings: 10 µM unless noted
[13] = tested on: PC-3 prostate; settings: 10 µM unless noted
[14] = tested on: SK-MEL-5 melanoma; settings: 10 µM unless noted
[15] = tested on: UACC-62 melanoma; settings: 10 µM unless noted
[16] = tested on: LOX IMVI melanoma; settings: 10 µM
[17] = tested on: SK-MEL-28 melanoma; settings: 10 µM unless noted
[18] = tested on: MDA-MB-231 breast; settings: 10 µM unless noted
[19] = tested on: UACC-257 melanoma; settings: 10 µM unless noted
[20] = tested on: M14 melanoma; settings: 10 µM unless noted

Structure (SMILES) | growth [1] | growth [2] | growth [3] | growth [4] | growth [5] | growth [6] | growth [7] | growth [8] | growth [9] | growth [10] | growth [11] | growth [12] | growth [13] | growth [14] | growth [15] | growth [16] | growth [17] | growth [18] | growth [19] | growth [20]
COc1ccc(NNS(=O)(=O)O)cc1 | 111% | 99.5% | 104% | 95.1% | 106% | 92.5% | 95.1% | 101% | 99.9% | 83.2% | 98.1% | 98% | 86.1% | 102% | 96.7% | 99.7% | 107% | – | – | –
COc1ccc(C2CC(c3ccccc3)=Nc3ccccc3S2)cc1 (centres undefined) | 99.8% | 77.9% | 82.5% | – | 105% | – | 111% | 98.3% | 92.8% | 80.7% | 93.8% | – | 82.7% | 94.2% | 97.9% | 95% | 98.4% | 98.9% | 103% | 106%
CCN(C(C)=O)c1ccc([N+](=O)[O-])cc1 | 110% | 107% | 101% | 106% | 103% | 108% | 109% | 109% | 104% | 108% | 101% | 90.8% | 97.5% | 96.2% | 97.5% | 98.6% | 106% | – | 94.9% | 113%
O=C(OCc1ccccc1)n1nnc2ccccc21 | 112% | 107% | – | 113% | 104% | 99.2% | 105% | 104% | 106% | 90.2% | 112% | 99.2% | 104% | 105% | 94.4% | 99.6% | 101% | 96.6% | 97.2% | 98.7%
COC1OC(C(O)C(O)CO)C(O)C(O)C1O (centres undefined) | 118% | 104% | 101% | 98% | 103% | 100% | 97.5% | 99.1% | 100% | 95.6% | 105% | 98.9% | 95.6% | 107% | 102% | 102% | 101% | – | 95.6% | 97.4%
C=C(c1ccc(N(C)C)cc1)c1ccc(N(C)C)cc1 | 20.3% | 5.61% (active) | 20.6% | -11% (active) | 31.2% | 21% | -44.9% (active) | 6.8% (active) | -31.6% (active) | -14.5% (active) | 20.6% | 3.57% (active) | 25.7% | -0.97% (active) | -8.67% (active) | – | 31.5% | – | 52.3% | –
CC(=O)c1cccc(O)c1 | 105% | 103% | – | 112% | 97.1% | 101% | 98% | 101% | 92.1% | 91.4% | 108% | 97.2% | 106% | 100% | 109% | 94.6% | 109% | 104% | 99.3% | 99.6%
O=c1cc(C(F)(F)F)[nH]c(=S)[nH]1 | 109% | 111% | 96.6% | 104% | 121% | 98.3% | 96.5% | 103% | 108% | 102% | – | 101% | 116% | 98.7% | 99.5% | – | 105% | – | 99.2% | 108%
NC(=O)NCCO | 110% | 99.2% | 97.4% | 102% | 101% | 95.6% | 103% | 109% | 100% | 105% | 104% | 92.5% | 94.5% | 98% | 95.5% | 97.7% | 113% | – | 97.8% | 107%
CCOC(C=O)OCC | 104% | 106% | 92.6% | 121% | 98.3% | 99% | 97.8% | 102% | 99.7% | 98.5% | 106% | 97.4% | – | 106% | 104% | 94.1% | 116% | – | 96.6% | 106%
C1C[S+]2CC[S+]1CC2 | 105% | 104% | 99.9% | 106% | 102% | 99% | 108% | 105% | 98.9% | 117% | – | 96.4% | 101% | 98.8% | 104% | 95.8% | 118% | – | 94.9% | 101%
CC(C)C(C)(C)C(=O)C(C)(C)C(C)(C)C | 107% | 96.8% | 92.6% | 104% | 102% | 95.8% | 98.8% | 96.9% | 98.1% | 109% | 102% | 92.9% | 98.8% | 101% | 102% | 93.3% | 104% | – | 92.6% | 114%
CN(C)c1ccc(/C=C/C(=O)c2ccc(NC(N)=O)cc2)cc1 | 98.8% | 64.6% | 82.3% | 107% | 99% | 98.8% | 81.1% | 84.9% | 95.2% | 67.4% | 80.1% | 69% | 98.4% | 97.6% | 92.2% | – | 104% | – | 89.9% | 86.8%
CCCCCC/C=C\CCCCCCCCCc1cc(O)cc(OC)c1O | 26% | 7.81% (active) | – | 22.7% | 9.15% (active) | 2.68% (active) | -58.3% (active) | 3.68% (active) | 8.67% (active) | 6.11% (active) | 24% | 10.2% | 1.77% (active) | -29% (active) | 6.32% (active) | -86.3% (active) | 24% | -43.1% (active) | -4.96% (active) | 27.3%
Cc1[nH]nc(C(N)=O)c1[N+](=O)[O-] | 103% | 126% | 94% | 86.9% | 99.4% | 99% | 93.3% | 95.2% | 108% | 99.6% | 93.2% | 103% | 100% | 91.2% | 90.3% | 97.2% | 93.2% | – | 93.7% | 90.4%
Cc1ccc(C(C)C)c(OCC(=O)O)c1 | 121% | 108% | – | 114% | 97.5% | 101% | 103% | 101% | 109% | 99.3% | 104% | 96.1% | 98.7% | 100% | 100% | 102% | 106% | 107% | 88.3% | 108%
Ic1cccs1 | 107% | 102% | 94.6% | 119% | 99.3% | 95.9% | 101% | 109% | – | 105% | 99.6% | 96.3% | 99.5% | 104% | 98.5% | 96.9% | 111% | – | 99.5% | 104%
O=C1C=CC(=O)C2=C1CCCC2 | 101% | 46.3% | 91.9% | 103% | 93.7% | 104% | 104% | 92.4% | 109% | 80.2% | 92.7% | 95.5% | 82.7% | 97.5% | 85.5% | – | 108% | – | 95.6% | 96.4%
